Results on 67 molecules are retold here after PubChem BioAssay AID686979 (National Center for Advancing Translational Sciences (NCATS), 2013).

About 50,000 (12%) of roughly 420,000 compounds were called active. Not shown: some 26% with an inconclusive outcome. This is one part of a sample in which actives are shown more often than they occur. A number with no mark means an inactive call. Calls follow the shape of the dose curve; as a rule, active = well fitted inhibition curve with a large enough effect; inconclusive = small, poorly fitted or top-dose-only effect; inactive = flat fitted curve, though single readings scatter.
% is scaled to controls: 0 for no effect and ±100 for the full control effect; potency is read from the fitted curve at half-maximal effect.

The assay can be described thus: qHTS for Inhibitors of human tyrosyl-DNA phosphodiesterase 1 (TDP1): qHTS in cells in presence of CPT. Also: nearly all actives have a fitted effect of over 55% in size. The conditions noted are these: chicken DT40 Tdp1-/-;hTDP1 cells + 20 nM CPT, ATP luminescence, 48 h; series mostly up to 46.2 µM; activity change, negative = growth inhibition: at the top concentration. The text has this:
Human tyrosyl-DNA phosphodiesterase 1 (TDP1) is a novel repair gene, and we propose to use it as a new target for anticancer drug development. TDP1 is not an essential protein, but under treatment with topoisomerase I poison (camptothecin: CPT), TDP1 works as a critical factor for cell survival. To directly identify novel TDP1 inhibitors active in a cellular environment, we have knocked-out the Tdp1 gene in chicken DT40 cells (Tdp1-/-) and generated a complemented counterpart cells that contains a stable transfection of the human TDP1 gene (Tdp1-/-;hTDP1 cells). For the primary screen, Tdp1-/-;hTDP1 cells will be exposed to small molecules in the presence or absence of CPT, and their growth kinetics will be evaluated after 48 hours by measuring ATP activity. […] The hit compounds will then be evaluated in the presence or absence of CPT using Tdp1-/- cells. […] In tertiary assays, biochemical gel-based assays will be used to assess whether the hit compounds specifically target TDP1. To this end, we have screened this cell line against the MLSMR in two primary screens. In one screen we add CPT and in the other we screen in the absence of CPT; this AID represents the screen where CPT was present. NIH Chemical Genomics Center [NCGC] NIH Molecular Libraries Probe Centers Network [MLPCN] MLPCN Grant: MH095538 Assay Submitter (PI): Yves Pommier, NCI
DT40-hTDP1 cells with 20 nM Camptothecin (add 20 microL of 1 mM CPT stock in 1 L of cell culture medium) were dispensed at 400 cells/5microL/well in tissue culture treated 1536-well white wall/solid bottom assay plates (Greiner Bio-One North America, NC, U.S.A.) using a Multidrop Combi 8 channel dispenser (Thermo Fisher, Waltham, MA, USA). 23 nL compounds and controls were transferred using the pin tool (Kalypsys, San Diego, CA, USA) to the assay plates. The assay plates were then incubated at 37 masculineC for a minimum 48 hr. Three microL of Cell Titer Glo solution was added to the plates and incubated at RT in dark for 30 min. Luminescence was read using ViewLux (Perkin Elmer) with 1 sec exposure slow speed, high gain and 2x binning.
`CC(C)N1C(=O)N(c2ccccc2)C(C)(O)CC1(C)C` (configuration not stated): the “activity change, negative = growth inhibition” value is -17%.
For the molecule `O=C(CCn1c(=S)[nH]c2ccccc2c1=O)NCCCN1CCCC1=O`, the “activity change, negative = growth inhibition” value is 4.25%.
Turning to `O=S1(=O)C[C@@H](N2CCN(CCO)CC2)[C@H](COCc2ccccc2)N1`, the “activity change, negative = growth inhibition” value is -4.37%.
The same measure, in the same setting: with `O=C(NNC(=O)c1csc(-c2cccnc2)n1)Nc1ccc(Cl)cc1` the figure was -15%; with `CCOC(=O)/C=c1\s/c(=C\c2ccccc2OC)c(=O)n1CC(=O)N1CCOCC1`, -24.5%; with `O=NN(CCCl)C(=O)NCCc1cccc[n+]1[O-]`, -1.12%.
On to `CNC(=O)C1CN(C(=O)c2cccc(S(=O)(=O)N3CCc4ccccc43)c2)c2ccccc2O1` (configuration not stated), for which the Potency is 7.31 µM (active).
On to `CC1CCC2(CC1)NC(=O)N(CC(=O)c1cccn1C)C2=O` (configuration not stated), for which the “activity change, negative = growth inhibition” value is 2.2%.
With `O=C(COc1ccccc1F)Nc1nc(-c2ccccn2)cs1`, the Potency is 5.17 µM (active).
`Nc1nonc1-n1nnc(C(=O)N/N=C/c2cc(Br)ccc2O)c1CSC1=NCCS1`: the Potency was 5.8 µM (active).
On to `O=C(Nc1ccc(N2CCN(C(=O)C3CC3)CC2)cc1)c1cccs1`, for which the “activity change, negative = growth inhibition” value is 2.26%.
Same read-out and setting: as for `Cc1cc(NC(=O)CSc2nc3ccccc3n2CC(C)C)no1`, the figure is 0.712%.
For the molecule `C=CCNC(=O)c1cc(-c2ccccc2O)on1`, the “activity change, negative = growth inhibition” value was -22.6%.
Still for that read-out and setting: as for `NNc1nnc(Cc2ccncc2)c2ccccc12`, the figure is -16.8%; as for `Cc1ccc(NS(=O)(=O)c2c(C)[nH]c(C)c2C(=O)N2CCCCC2)c(C)c1`, -27%.
Still for that read-out and setting: with `CN(Cc1ccc(C(F)(F)F)cc1)C(=O)[C@H]1O[C@@H](n2cnc3c(N)ncnc32)[C@H](O)[C@@H]1O` the figure was -2.52%.
Consider `COc1ccc(C2CC(c3cccs3)=NN2C(=O)CSc2nnc(N)s2)cc1OC` (configuration not stated), for which the “activity change, negative = growth inhibition” value is 2.09%.
On the same count and under the same terms, as for `O=C(O)CN(Cc1ccco1)S(=O)(=O)c1ccc(F)cc1`, the figure is 2.84%; as for `CCc1ccc(CN(C)C(=O)C2CCC(=O)N(Cc3cccc(OC)c3)C2)nc1` (configuration not stated), -25%.
`COCc1cc(C)n(CC(=O)NCC2CCCO2)c(=O)c1C#N` (configuration not stated): the “activity change, negative = growth inhibition” value was -0.925%.
Same read-out and setting: as for `Cc1cccn2c(=O)c3cc(C#N)c(=NC(=O)c4cccnc4)n(CC4CCCO4)c3nc12` (configuration not stated), the figure is -2.32%; as for `CCOc1ccc(S(=O)(=O)NCC2CCCO2)cc1` (configuration not stated), 14.8%.
With `CC(C)OCCCNc1ncnc2c1[nH]c1ccc(F)cc12`, the Potency was 2.91 µM (active).
On to `O=Cc1cn(-c2ccccc2)nc1-c1ccccn1`, for which the “activity change, negative = growth inhibition” value is -24%.
Turning to `CC1(C)CC(N2CCN(C(c3ccccc3)c3ccccc3)CC2)=CC(=[N+]2CCCCC2)C1`, the Potency is 0.164 µM (active).
`Nc1ccc(C(=O)OCC(=O)NC2CCS(=O)(=O)C2)cc1[N+](=O)[O-]` (configuration not stated): the “activity change, negative = growth inhibition” value was -10.4%.
For `COC(=O)C1[C@H]2SC(C)(C)C(C(=O)OC)N2C(=O)N1Cc1nc2ccccc2s1` (some centres not stated), the “activity change, negative = growth inhibition” value was -1.96%.
Consider `COc1ccc(C(=O)OCC(=O)NCCCc2ccccc2)cc1OC`, for which the “activity change, negative = growth inhibition” value was -4.58%.
Still for that read-out and setting: with `O=C1C(c2[nH]c3ccccc3c2O)=Nc2ccccc21` the figure was -24.8%.
For the molecule `CCCCNC(=O)Nc1c(C)cc(SC#N)cc1C`, the Potency is 18.4 µM (active).
Consider `Cc1cccnc1NC(=O)c1cccc(S(=O)(=O)N2CCN(c3ccc(F)cc3)CC2)c1`, for which the Potency is 18.4 µM (active).
The same measure, in the same setting: as for `COc1ccc(C2=NN(c3nc4ccccc4s3)C(=O)C2)cc1`, the figure is 20.6 µM (active).
As for `Cc1cccc(NC(=O)N2CCN(C)c3ncccc32)c1C`, the “activity change, negative = growth inhibition” value is -12.9%.
The same measure, in the same setting: as for `NS(=O)(=O)c1ccc(CCNC(=O)CNC(=O)Cc2ccccc2)cc1`, the figure is 9.87%.
In the case of `Cc1ccc(NC(=O)CN2C(=O)NC(C)(c3ccc(Cl)cc3)C2=O)c(Br)c1` (configuration not stated), the “activity change, negative = growth inhibition” value was -19.5%.
The same measure, in the same setting: as for `O=C1CC2(CCCC2)Oc2ccc(Cl)cc21`, the figure is -14.3%; as for `CCCN1CCN(CCCNC(=O)c2cnn(-c3ccc(C)cc3)c2-n2cccc2)CC1`, -24%.
As to `CCc1c(C)nc(SCC(=O)NC2CCCC2)[nH]c1=O`, the “activity change, negative = growth inhibition” value was -2.07%.
Consider `CCC(=O)Nc1ccc(Nc2nc(Cl)nc(Nc3ccc(NC(=O)CC)cc3)n2)cc1`, for which the “activity change, negative = growth inhibition” value was -9.94%.
The same measure, in the same setting: with `Cc1cc(C)c(C)c(S(=O)(=O)Nc2cccnc2)c1C` the figure was 2.32%.
`O=c1oc2ccccc2c(NC2CCCCC2)c1NS(=O)(=O)c1ccc(Cl)cc1`: the “activity change, negative = growth inhibition” value was -23.5%.
With `O=C(COc1ccc(F)cc1)N(CC1=CCS(=O)(=O)C1)c1ccccc1`, the “activity change, negative = growth inhibition” value was -20.9%.
`O=C(CN1C(=O)c2ccccc2C1=O)NCc1ccc(C(=O)O)cc1`: the “activity change, negative = growth inhibition” value is 0.562%.
Still for that read-out and setting: with `O=C(O)CCC(=O)NCc1ccc(C(=O)O)cc1` the figure was 5.55%; with `COc1ccc(OCCCC(=O)OC(C)C(=O)Nc2ccccc2[N+](=O)[O-])cc1` (configuration not stated), 4.09%; with `O=C(Nc1ccccc1Cl)N1CCC(CN2CCCC2)CC1`, -3.55%.
The same measure, in the same setting: with `c1csc(-c2nc(-c3ccncc3)no2)c1` the figure was 1.73%; with `Cc1cccc(C(=O)Nc2ccc(-c3nc4ccccc4s3)c(C)c2)c1`, -22.1%; with `Nc1cccc(S(=O)(=O)Nc2ccc(SC(F)F)cc2)c1`, -8.22%.
Still for that read-out and setting: as for `CC(=O)Nc1cc(-c2ccccc2F)cn2c(-c3cccc(C(F)(F)F)c3)cnc12`, the figure is -101%; as for `Cc1nc(NCCN)c(C#N)c2c1COC(C)(C)C2`, -10.5%.
On to `O=C(NCc1ccco1)c1ccc([N+](=O)[O-])cc1Cl`, for which the “activity change, negative = growth inhibition” value is 3.37%.
With `CCOC(=O)c1c(NC(=O)COC(=O)c2ccc(S(=O)(=O)C(F)F)cc2)sc(C(=O)N(C)C)c1C`, the “activity change, negative = growth inhibition” value is -14.4%.
Regarding `Cn1c(N2CCOCC2)c(C=O)c2ccccc21`, the “activity change, negative = growth inhibition” value is -11.8%.
On the same count and under the same terms, as for `NS(=O)(=O)c1ccc2nc(NC(=O)C3=COCCO3)sc2c1`, the figure is 7.48%.
In the case of `CCC(C(=O)NC(C)(C)C)n1c(-c2ccccc2)nc2ccccc21` (configuration not stated), the Potency was 20.6 µM (active).
Regarding `N#Cc1c(N)nc2c(c1N)CC(C(F)(F)F)O2` (configuration not stated), the “activity change, negative = growth inhibition” value is 0.681%.
The same measure, in the same setting: with `Cc1ccc(-n2ncc3c(=O)n(Cc4cccc(C(F)(F)F)c4)cnc32)cc1C` the figure was 0.615%.
On the same count and under the same terms, with `N#CC1(NC(=O)COC(=O)CCN=C2NS(=O)(=O)c3ccccc32)CCCCC1` the figure was 12.3%.
Same read-out and setting: as for `COc1cccc(CN2CCNC(=O)C2CC(=O)N(C)CCc2ccccn2)c1` (configuration not stated), the figure is 10.9%.
In the case of `Cc1c(Cl)cccc1NC(=O)C1CCCN(c2ncnc3onc(C)c23)C1` (configuration not stated), the Potency is 8.2 µM (active).
With `CCOc1ccc(C(O)Cn2c(=N)n(CCN3CCCCC3)c3ccccc32)cc1` (configuration not stated), the Potency is 20.6 µM (active).
Regarding `O=C(Cc1ccc(Cl)cc1)Nc1ccc2nn(-c3ccc(Cl)cc3)nc2c1`, the “activity change, negative = growth inhibition” value is -7.92%.
In the case of `Cc1ccc(N2CC(C(=O)Nc3cc(Cl)ccc3-n3cncn3)CC2=O)cc1` (configuration not stated), the Potency result was “inactive”.
`Cc1cc(C)cc(NC(=O)CSc2nc3nccnc3c(=O)n2CCc2c[nH]c3ccccc23)c1`: the Potency is 14.6 µM (active).
In the case of `CC(C)(C)OC(=O)N1CCC(c2c(C(=O)N3CCN(c4cccc(Cl)c4)CC3)cnn2-c2cccc(Cl)c2)CC1`, the Potency is 14.6 µM (active).
With `COc1cc2nc(Cl)nc(NCCO)c2cc1OC`, the “activity change, negative = growth inhibition” value is 5.96%.
